# According to PubChem BioAssay AID1259418 (Broad Institute, 2018):
# About 840 (25%) of roughly 3,400 compounds were called active. Roughly 11% stayed inconclusive and do not appear here. A selection follows. Measured potencies and affinities stand elsewhere. Unmarked numbers belong to inactive results.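 How the source made its calls: active means fitted half-maximal concentration of signal decrease at or below twice the sample's top tested concentration; inconclusive means flat curve between -70 and -30 percent, or poor fit; inactive means flat within 30 percent, signal rise, or potency above limit.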
# Assay: T. gondii growth inhibition with IFN-gamma, dose response, cell-based, ME49Luc, HeLa, luciferase, 72 h (AID 1259418)
# Conditions: T. gondii ME49Luc in IFN-y HeLa, hits give low values, -100% = high-dose IFN-γ control wells; at 19.5 µM unless noted
row,SMILES,max activity
1,CN1C(=O)CCc2cc(NC(=O)C3CCC3)ccc21,8.04%
2,CN1C(=O)CCc2cc(NC(=O)C3CCCCC3)ccc21,40.8%
3,COc1ccc(-c2nc(Nc3cc(OC)c(OC)c(OC)c3)c3ccccc3n2)cc1,-9.87% [at 0.16 µM]
4,O=C(CCC1N=C2c3ccccc3N=C(SCc3cc(=O)n4cc(Cl)ccc4n3)N2C1=O)NCc1ccc2c(c1)OCO2 (stereo unspecified),-18.4% [at 10 µM]
5,CCCCN(C)C(=O)Cn1c(=O)c(S(=O)(=O)c2ccccc2)cc2cc(C)ccc21,-7.02% [at 0.35 µM]
6,COc1ccc(C(=O)N2CCC3(CC2)Nc2ccc(C)c(C)c2-n2cccc23)cc1,7.01% [at 0.68 µM]
7,CCS(=O)(=O)N1CCC(C(=O)NCCc2csc(-c3ccccc3)n2)CC1,-17%
8,Cc1ccc(S(=O)(=O)N2CCC(C(=O)NCCc3csc(-c4ccccc4)n3)CC2)c(C)c1,19.2% [at 0.35 µM]
9,O=C(NCCc1csc(-c2ccccc2)n1)C1CCN(S(=O)(=O)c2ccccc2F)CC1,8.96% [at 0.16 µM]
10,Cc1ccc(S(=O)(=O)N2CCC(C(=O)NCCc3csc(-c4ccccc4)n3)CC2)cc1C,12.1% [at 1.35 µM]
11,COc1ccc(-c2nc3c(s2)CN(C(=O)Nc2ccccc2C(F)(F)F)CC3)cc1,102%
12,Cc1nc(Nc2ccc(F)cn2)sc1C(=O)N1CCC(C(N)=O)(N2CCCCC2)CC1,6.22%
13,COc1ccccc1NC(=O)Nc1ccc(-c2nc(-c3cccc(Br)c3)co2)cc1,8.23%
14,Cc1ccc2c(c1)cc(S(=O)(=O)c1ccccc1)c(=O)n2CC(=O)NCCC(C)C,-4.39% [at 5 µM]
15,COc1ccc(-c2nc(N3CCN(c4cccc(Cl)c4)CC3)c3ccccc3n2)cc1,-7.34% [at 10 µM]
16,COC(=O)c1ccccc1NC(=O)N1CCN(Cc2nc(-c3cccc(Cl)c3)oc2C)CC1,3.54% [at 2.6 µM]
17,COc1ccccc1NC(=O)CN1CCC2(CC1)N=C(c1ccc(Cl)cc1)C(=O)N2,-13.9% [at 1.35 µM]
18,Cc1ccc(C)c(-c2coc(-c3ccc(NC(=O)CC(C)C)cc3)n2)c1,-23% [at 10 µM]
19,COc1ccc(-c2nc(CSc3nc4c(c(=O)[nH]3)CN(Cc3ccccc3)CC4)c(C)o2)cc1,9.43% [at 1.35 µM]
20,Cn1cnc2c1C(C(=O)O)CN(C(=O)c1ccsc1)C2 (stereo unspecified),44.9%
21,C=CCN1CCC2(CC1)CC(NCc1ccc(C)s1)c1ccccc1O2 (stereo unspecified),-7.33% [at 1.2 µM]
22,COc1ccccc1CNC(=O)CC1Nc2c3ccccc3nc(=S)n2C1=O (stereo unspecified),46.9% [at 0.16 µM]
23,O=C(CC1Nc2c3ccccc3nc(=S)n2C1=O)NCc1ccccc1 (stereo unspecified),26.5% [at 2.6 µM]
24,O=C(CCC1Nc2c3ccccc3nc(=S)n2C1=O)NCCN1CCN(c2cccc(Cl)c2)CC1 (stereo unspecified),7.2% [at 5 µM]
25,CCCCNC(=O)CC1Nc2c3ccccc3nc(=S)n2C1=O (stereo unspecified),-20.7% [at 10 µM]
26,O=C(CCC1Nc2c3ccccc3nc(=S)n2C1=O)NCCN1CCN(c2ccccc2)CC1 (stereo unspecified),19.8% [at 0.16 µM]

row,SMILES,max activity
1,O=C(CC1Nc2c3ccccc3nc(=S)n2C1=O)NCc1ccc(Cl)cc1 (stereo unspecified),15.8%
2,O=C(CC1Nc2c3ccccc3nc(=S)n2C1=O)NCc1ccc(F)cc1 (stereo unspecified),15.6% [at 0.16 µM]
3,CCCCCNC(=O)CC1Nc2c3ccccc3nc(=S)n2C1=O (stereo unspecified),-10.3% [at 10 µM]
4,CCc1nc(OCC(=O)Nc2ccc(Br)cc2)c2ccccc2n1,33.9% [at 0.68 µM]
5,CCc1onc(C)c1C1CCCN1C(=O)Cn1nc(C(F)(F)F)c2c1CCCC2 (stereo unspecified),9.22% [at 2.6 µM]
6,CN(C)S(=O)(=O)N1C[C@@H]2CN(Cc3ccoc3)CCO[C@H]2C1,25.4%
7,Cc1cnc(N2Cc3nccn3CC(CN3CCCC3)C2)nc1 (stereo unspecified),46.2%
8,COc1ccc(-c2nc3c(s2)CN(C(=O)Nc2cc(C)ccc2C)CC3)cc1,75%
9,COc1ccc(-c2nc(CN(c3ccccc3OC)S(=O)(=O)c3ccccc3)c(C)o2)cc1,24.5% [at 10 µM]
10,CCOc1ccccc1N(Cc1nc(-c2cccc(C)c2)oc1C)S(=O)(=O)c1ccccc1,3.42% [at 0.68 µM]
11,CCOc1ccc(-c2nc(CN(c3ccccc3OC)S(=O)(=O)c3ccc(C)cc3)c(C)o2)cc1,17.2% [at 0.68 µM]
12,COc1ccccc1N(Cc1nc(-c2ccc(OC(C)C)cc2)oc1C)S(=O)(=O)c1ccccc1,-5.99% [at 1.35 µM]
13,CCOc1ccccc1CNc1nc(-c2ccc(OC)cc2)nc2ccccc12,-11.7% [at 0.35 µM]
14,NC(=O)C1(N2CCCCC2)CCN(c2ncc(NC(=O)c3ccccc3)cc2C(=O)O)CC1,14.4% [at 0.16 µM]
15,Cc1cccc(N2CCN(c3nc(-c4ccc(Cl)cc4)nc4ccccc34)CC2C)c1 (stereo unspecified),-29% [at 0.35 µM]
16,Cc1ccc2c(c1C)-n1cccc1C1(CCN(C(=O)c3cccc(Br)c3)CC1)N2,-13.6% [at 1.35 µM]
17,Cc1nc(OCC(=O)Nc2ccc(Cl)cc2Cl)c2ccccc2n1,23% [at 5 µM]
18,Cc1ccc(-c2coc(-c3ccc(NC(=O)C(C)C)cc3)n2)c(C)c1,-33.6% [at 5 µM]
19,Cc1ccc(-c2coc(-c3ccc(NC(=O)Nc4ccccc4F)cc3)n2)cc1,86.4% [at 10 µM]
20,Cc1oc(-c2ccccc2)nc1Cn1nnc(-c2nc(-c3ccc(C(F)(F)F)cc3)no2)c1C,47.1%
21,CN(C)C(=O)COCC1CN(S(C)(=O)=O)Cc2nnn(C)c21 (stereo unspecified),28%
22,Cc1csc(-c2cc(S(=O)(=O)N3CCC(Cc4ccccc4)CC3)c(C)s2)n1,-11.8% [at 0.16 µM]
23,Cc1ccc(C(=O)Nc2c(C(=O)N3CCN(c4ccccn4)CC3)[nH]c3ccc(C)cc23)cc1,31.1% [at 0.68 µM]
24,Cc1ccc2c(c1C)-n1cccc1C1(CCN(C(=O)c3ccccc3C(F)(F)F)CC1)N2,-6.6% [at 5 µM]
25,COc1cc(OC)cc(C(=O)N2CCC3(CC2)Nc2cc(F)ccc2-n2cccc23)c1,10.1%
26,COc1ccc2c(c1)NC1(CCN(C(=O)COc3cccc(C)c3)CC1)c1cccn1-2,-5.04% [at 0.16 µM]

row,SMILES,max activity
1,COc1ccc(OCC(=O)N2CCC3(CC2)Nc2cc(F)ccc2-n2cccc23)cc1,4.86% [at 10 µM]
2,COc1ccc2c(c1)NC1(CCN(C(=O)c3cc(OC)c(OC)c(OC)c3)CC1)c1cccn1-2,9.35% [at 0.35 µM]
3,COc1ccc(-c2nc(Nc3ccc(F)cc3Cl)c3ccccc3n2)cc1,8.01%
4,Cc1oc(-c2ccccc2)nc1Cn1nnc(-c2nc(-c3ccc(Cl)cc3)no2)c1C,11.1%
5,N#CCSC1=Nc2ccccc2C2=NC(CC(=O)NC3CCCCC3)C(=O)N12 (stereo unspecified),23.6% [at 10 µM]
6,COCC1CN(C(=O)c2cc(C)on2)Cc2c1cnn2CC1CC1 (stereo unspecified),27.1%
7,CC(=O)N1Cc2ncn(CC3CC3)c2C(COCC2CCOCC2)C1 (stereo unspecified),8.65%
8,CCOc1ccccc1C(=O)N1CCC2(CC1)Nc1ccc(C)c(C)c1-n1cccc12,-6.2% [at 2.6 µM]
9,COc1ccccc1N(Cc1nc(-c2ccccc2)oc1C)S(=O)(=O)c1ccccc1,-5.89% [at 0.35 µM]
10,COc1ccc(S(=O)(=O)N(Cc2nc(-c3cccc(Cl)c3)oc2C)c2ccccc2OC)cc1,-7.97% [at 5 µM]
11,CCOc1ccc(NC(=O)Nc2ccc(-c3nc(-c4ccc(C)cc4)co3)cc2)cc1,62.7%
12,N#CCSC1=Nc2ccccc2C2=NC(CCC(=O)NCc3ccc4c(c3)OCO4)C(=O)N12 (stereo unspecified),17.8%
13,CCc1c(C)sc2c1CCN(Cc1nc(-c3cc(C)ccc3C)oc1C)C2c1ccccc1 (stereo unspecified),12.6% [at 5 µM]
14,CN1CCN(C(=O)Cc2ccsc2)Cc2cccnc21,40%
15,Cc1ccnc(Nc2nc(C)c(C(=O)N3CCC(C(N)=O)(N4CCCCC4)CC3)s2)c1,-7.52% [at 0.35 µM]
16,CCc1ccc(Nc2nc(-c3ccc(OC)cc3)nc3ccccc23)cc1,-16.2% [at 0.35 µM]
17,COc1ccc(-c2nc(Nc3ccc(CN4CCCCC4)cc3)c3ccccc3n2)cc1,10.9% [at 10 µM]
18,CCN(CCNc1nc(-c2ccccc2Cl)nc2ccccc12)c1cccc(C)c1,12.3%
19,COc1ccc(-c2nc(Nc3cc(OC)ccc3OC)c3ccccc3n2)cc1,-18.7% [at 5 µM]
20,COc1ccc(Nc2nc(-c3ccc(OC)cc3)nc3ccccc23)cc1,12.9%
21,Clc1ccccc1-c1nc(NCCCc2ccccc2)c2ccccc2n1,-24.4% [at 10 µM]
22,COc1ccc(-c2nc(Nc3ccccc3)c3ccccc3n2)cc1,6.36% [at 10 µM]
23,COc1ccc(-c2nc(Nc3ccccc3OC)c3ccccc3n2)cc1,20%
24,Cc1ccccc1CC(=O)N1CCC2(CC1)Nc1cc(F)ccc1-n1cccc12,10.3% [at 0.68 µM]
